Pf apPOL block: Pf-apPOL inhibitors, biochemical, fluorescence | Plasmodium falciparum apicoplast DNA polymerase (apPOL) | Recombinant Pf-apPOL, molecular beacon fluorescence, 1.5 h | inhibition, % at 10 µM | 210,000 compounds, 0.25% hits | AID 1794808, 2022
mHTT-CaM PPI inh: mutant huntingtin-calmodulin interaction inhibitors – biochemical, AlphaScreen, primary screen; P42858; AlphaScreen His-mHTT/GST-CaM binding, luminescence; inhibition, % at 15 µM; 190,000 compounds, 3.6% hits;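 note: 0% = both proteins with DMSO and 100% = one protein alone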
Target sequence (P42858 whole entry, looked up, stated change not applied): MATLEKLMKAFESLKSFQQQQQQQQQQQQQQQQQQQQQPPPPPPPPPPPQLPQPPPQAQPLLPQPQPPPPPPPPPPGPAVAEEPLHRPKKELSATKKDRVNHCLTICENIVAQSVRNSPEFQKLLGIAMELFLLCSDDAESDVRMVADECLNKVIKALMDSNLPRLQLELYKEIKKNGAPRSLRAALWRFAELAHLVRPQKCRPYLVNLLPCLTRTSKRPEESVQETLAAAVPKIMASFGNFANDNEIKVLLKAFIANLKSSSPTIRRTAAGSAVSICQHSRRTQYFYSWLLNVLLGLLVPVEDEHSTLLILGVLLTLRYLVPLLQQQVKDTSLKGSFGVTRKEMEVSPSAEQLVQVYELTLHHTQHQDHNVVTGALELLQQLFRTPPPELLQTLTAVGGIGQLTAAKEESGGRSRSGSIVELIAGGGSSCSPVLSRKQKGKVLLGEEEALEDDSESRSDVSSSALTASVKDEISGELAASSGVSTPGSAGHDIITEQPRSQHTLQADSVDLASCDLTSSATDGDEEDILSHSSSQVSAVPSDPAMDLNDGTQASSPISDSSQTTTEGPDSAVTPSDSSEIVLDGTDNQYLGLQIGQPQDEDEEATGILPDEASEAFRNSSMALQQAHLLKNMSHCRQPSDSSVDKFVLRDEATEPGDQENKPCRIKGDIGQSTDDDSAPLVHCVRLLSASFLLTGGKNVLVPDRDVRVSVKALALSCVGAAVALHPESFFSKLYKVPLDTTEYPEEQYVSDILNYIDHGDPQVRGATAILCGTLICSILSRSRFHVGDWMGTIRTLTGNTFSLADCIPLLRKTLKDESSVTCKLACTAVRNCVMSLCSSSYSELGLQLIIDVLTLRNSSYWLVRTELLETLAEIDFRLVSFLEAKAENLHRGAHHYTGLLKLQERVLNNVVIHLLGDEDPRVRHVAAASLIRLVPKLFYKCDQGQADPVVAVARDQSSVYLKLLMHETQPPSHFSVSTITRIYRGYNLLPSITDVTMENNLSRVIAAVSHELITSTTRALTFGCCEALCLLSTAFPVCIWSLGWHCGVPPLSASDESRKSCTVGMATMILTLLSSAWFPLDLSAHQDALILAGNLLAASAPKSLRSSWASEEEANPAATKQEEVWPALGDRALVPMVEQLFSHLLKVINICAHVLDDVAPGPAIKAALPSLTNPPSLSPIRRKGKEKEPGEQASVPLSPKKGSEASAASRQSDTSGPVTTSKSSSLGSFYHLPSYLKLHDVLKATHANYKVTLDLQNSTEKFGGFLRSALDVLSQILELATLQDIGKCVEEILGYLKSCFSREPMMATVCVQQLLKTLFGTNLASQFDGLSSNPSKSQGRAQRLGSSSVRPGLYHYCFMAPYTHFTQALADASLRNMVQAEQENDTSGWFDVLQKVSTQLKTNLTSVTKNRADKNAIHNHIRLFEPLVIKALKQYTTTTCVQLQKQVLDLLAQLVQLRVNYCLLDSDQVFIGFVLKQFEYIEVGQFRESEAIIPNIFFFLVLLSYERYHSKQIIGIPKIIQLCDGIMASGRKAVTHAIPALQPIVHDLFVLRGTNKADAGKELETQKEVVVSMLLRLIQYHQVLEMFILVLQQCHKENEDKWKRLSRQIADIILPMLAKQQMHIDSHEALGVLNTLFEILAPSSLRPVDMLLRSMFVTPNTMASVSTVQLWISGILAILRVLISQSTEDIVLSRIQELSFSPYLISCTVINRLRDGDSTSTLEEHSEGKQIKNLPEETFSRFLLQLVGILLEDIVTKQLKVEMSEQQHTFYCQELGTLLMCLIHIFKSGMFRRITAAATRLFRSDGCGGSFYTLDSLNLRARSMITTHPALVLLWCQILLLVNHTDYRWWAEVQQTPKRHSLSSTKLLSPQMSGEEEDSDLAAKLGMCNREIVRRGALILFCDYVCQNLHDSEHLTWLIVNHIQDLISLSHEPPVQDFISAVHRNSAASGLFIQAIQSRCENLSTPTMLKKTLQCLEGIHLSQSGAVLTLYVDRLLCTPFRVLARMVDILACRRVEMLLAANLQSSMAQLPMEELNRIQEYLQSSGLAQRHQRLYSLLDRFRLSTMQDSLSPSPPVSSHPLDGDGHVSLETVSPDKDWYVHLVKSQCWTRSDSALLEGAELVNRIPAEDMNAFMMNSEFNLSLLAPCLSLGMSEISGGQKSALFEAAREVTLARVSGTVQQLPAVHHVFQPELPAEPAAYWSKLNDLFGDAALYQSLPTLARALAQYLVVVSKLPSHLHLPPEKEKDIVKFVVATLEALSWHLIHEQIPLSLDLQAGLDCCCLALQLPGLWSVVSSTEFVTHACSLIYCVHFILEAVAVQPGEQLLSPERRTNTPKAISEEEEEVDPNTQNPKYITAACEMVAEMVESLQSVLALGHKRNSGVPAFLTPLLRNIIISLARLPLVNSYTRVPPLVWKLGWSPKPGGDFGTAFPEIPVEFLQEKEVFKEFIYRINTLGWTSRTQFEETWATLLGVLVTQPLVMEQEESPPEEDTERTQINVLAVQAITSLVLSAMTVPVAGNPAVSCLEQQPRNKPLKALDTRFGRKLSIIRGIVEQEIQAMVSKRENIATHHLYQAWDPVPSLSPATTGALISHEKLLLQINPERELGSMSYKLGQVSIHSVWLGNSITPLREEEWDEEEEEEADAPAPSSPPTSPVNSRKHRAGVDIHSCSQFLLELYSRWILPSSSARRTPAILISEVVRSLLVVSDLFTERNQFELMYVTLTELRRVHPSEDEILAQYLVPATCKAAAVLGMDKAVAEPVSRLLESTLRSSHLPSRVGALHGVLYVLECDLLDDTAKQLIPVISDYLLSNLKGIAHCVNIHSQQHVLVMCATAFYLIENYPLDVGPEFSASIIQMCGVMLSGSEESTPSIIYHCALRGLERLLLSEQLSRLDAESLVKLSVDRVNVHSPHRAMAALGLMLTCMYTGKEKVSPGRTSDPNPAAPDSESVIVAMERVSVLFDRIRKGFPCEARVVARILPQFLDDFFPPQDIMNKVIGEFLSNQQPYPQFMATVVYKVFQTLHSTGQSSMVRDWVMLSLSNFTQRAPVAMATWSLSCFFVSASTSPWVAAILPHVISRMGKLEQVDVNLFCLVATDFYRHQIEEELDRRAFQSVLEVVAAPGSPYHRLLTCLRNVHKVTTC
The depositor's hits bear a star; ! = not confirmed by another sample. Only some compounds are listed: those with a hit (about 3.6% of all), similar ones and a draw of the others. Cut-off read from the data, not from the text of the source: active = inhibition above about 50%; inactive = the rest.

`Cc1ccc2c(Nc3cccc(C#N)c3)c(C(=O)N3CCCCC3)cnc2n1` gave Pf apPOL block 2.2 and mHTT-CaM PPI inh 5.6.
COc1cccc(CN2CCc3c(cc(C(=O)Nc4ccc(F)cc4C)n3C)C2)c1 was read as Pf apPOL block -5.6 and mHTT-CaM PPI inh 64.8*.
`COc1ccc(N=c2oc3c(C)ncc(CO)c3cc2C(=O)Nc2ccccc2)c(OC)c1` gave Pf apPOL block 2.8 and mHTT-CaM PPI inh 8.0.
For CCn1ccc2oc(C)c(C(=O)NCc3ccccc3C)c2c1=O the results were Pf apPOL block -0.1 and mHTT-CaM PPI inh -3.6.
Screening CCOc1cc(C=C2C(=O)c3ccccc3C2=O)cc(I)c1O returned Pf apPOL block -9.4 and mHTT-CaM PPI inh 58.0*.
Screening Clc1ccc(-c2cn3c4ccccc4n(CCN4CCOCC4)c3n2)cc1 returned Pf apPOL block -0.7 and mHTT-CaM PPI inh 43.7.
For Cc1ccc([N+](=O)[O-])cc1NC(=O)C1CCCCC1C(=O)O (configuration not stated) the results were Pf apPOL block 0.6 and mHTT-CaM PPI inh -1.0.
Screening CC1CCC2(CC1)N=C(c1ccccc1)C(=O)N2CC(=O)Nc1ccc(F)c(F)c1 (configuration not stated) returned Pf apPOL block -7.0 and mHTT-CaM PPI inh 76.4*.
For O=C(Cc1csc(NC(=O)c2cnccn2)n1)Nc1nc2ccccc2s1 the results were Pf apPOL block 30.4 and mHTT-CaM PPI inh 80.5*.
`CC(=O)N1CCC2(CC1)NC(=O)c1cccc(C)c1N2` gave Pf apPOL block -0.6 and mHTT-CaM PPI inh -2.4.
Screening CC(C(=O)Nc1nc2c(s1)CCCC2)n1nc(-c2ccc(F)cc2)ccc1=O (configuration not stated) returned Pf apPOL block -1.4 and mHTT-CaM PPI inh 87.5*.
Screening c1ccc2c3c([nH]c2c1)-c1nonc1CC3 returned Pf apPOL block 92.9*! and mHTT-CaM PPI inh 0.1.
`Cc1ccc(N=C2C(=O)Nc3ccc(C)c(Br)c32)cc1` gave Pf apPOL block -3.2 and mHTT-CaM PPI inh 9.0.
`Cc1ccc(C2CC(c3cccn3C)=NN2C(=O)CN(C)C(=O)C2CCC2)cc1` (configuration not stated) gave Pf apPOL block -7.6 and mHTT-CaM PPI inh 53.9*.
For O=C1c2ccccc2-c2onc3c(N4CCOCC4)cc(Nc4ccc(F)cc4)c1c23 the results were Pf apPOL block -1.2 and mHTT-CaM PPI inh 63.0*.
For COc1ccc(NC(=O)CSc2nc3nc(C)cc(C)n3n2)cc1OC the results were Pf apPOL block -15.9 and mHTT-CaM PPI inh -1.0.
Screening O=C(Nc1ccc2c(c1)OCO2)C1CCN(c2cc(N3CCCCC3)ncn2)CC1 returned Pf apPOL block -4.1 and mHTT-CaM PPI inh 56.4*.
For Nc1c(S(=O)(=O)O)cc(Br)c2c1C(=O)c1ccccc1C2=O the results were Pf apPOL block -0.1 and mHTT-CaM PPI inh 39.0.
Screening Cc1cc(C)cc(NC(=O)c2ccc(Cl)cc2Cl)c1 returned Pf apPOL block 1.8 and mHTT-CaM PPI inh 0.2.
Screening Oc1cccc2ccc(/C=C/c3ccccc3Cl)nc12 returned Pf apPOL block 5.1 and mHTT-CaM PPI inh 52.0*.
`O=C(NCCc1ccccc1)C1CC(=O)N(CCc2c[nH]c3ccc(Cl)cc23)C1` (configuration not stated) gave Pf apPOL block -1.6 and mHTT-CaM PPI inh 90.0*.
For CCN(c1ccccc1)S(=O)(=O)c1ccc2[nH]cc(C(=O)NCc3ccc(F)cc3)c(=O)c2c1 the results were Pf apPOL block -13.1 and mHTT-CaM PPI inh 6.0.
`Cc1oc2ccn(Cc3ccccc3F)c(=O)c2c1C(=O)N1CCCC(C)C1` (configuration not stated) gave Pf apPOL block -1.2 and mHTT-CaM PPI inh 11.1.
O=C(CN1C(=O)c2ccccc2S1(=O)=O)N1CCCCCC1 was read as Pf apPOL block 50.7* and mHTT-CaM PPI inh 2.0.
For OCCCc1nc2n(n1)C(c1cccc(Cl)c1)C=C(c1ccc(F)cc1)N2 (configuration not stated) the results were Pf apPOL block -6.5 and mHTT-CaM PPI inh 41.0.
For CCCCC(=O)Nc1oc2c(C)cccc2c(=O)c1-c1ccc(OC)c(OC)c1 the results were Pf apPOL block -6.5 and mHTT-CaM PPI inh 4.5.
CN(C(=O)c1ccc2nccnc2c1)C1CCCCC1 was read as Pf apPOL block -2.9.
For O=C(Nc1ncc(S(=O)(=O)c2ccc([N+](=O)[O-])cc2)s1)c1ccccc1 the results were Pf apPOL block -1.0 and mHTT-CaM PPI inh -4.6.
For O=C(CS(=O)(=O)Cc1ccccc1)Nc1nc(-c2cc3ccccc3o2)cs1 the results were Pf apPOL block -6.5 and mHTT-CaM PPI inh 0.7.
Screening O=[N+]([O-])c1cc(C=Nc2c(-c3ccco3)nc3ccccn23)ccc1Cl returned Pf apPOL block 0.4 and mHTT-CaM PPI inh 33.0.
For c1ccc(-c2nc(-c3ccnc(N4CCCC4)c3)no2)nc1 the results were Pf apPOL block -0.5 and mHTT-CaM PPI inh -4.8.
For COc1cccc(N2CCN(C(=O)c3cc4c(s3)N(C)CCC4)CC2)c1 the results were Pf apPOL block 3.8 and mHTT-CaM PPI inh 19.6.
For O=C(O)c1cccc(N=Cc2cccc([N+](=O)[O-])c2O)c1 the results were Pf apPOL block 83.0* and mHTT-CaM PPI inh -3.0.
For NS(=O)(=O)c1cccc(NS(=O)(=O)c2ccccc2)c1 the results were Pf apPOL block 18.5.
For CCOCCOCn1c(C)c(N2CCCC2)c(=O)[nH]c1=O the results were mHTT-CaM PPI inh -2.1.
Screening O=C1Nc2ccc(Br)cc2/C1=C/c1ccc(F)cc1 returned Pf apPOL block -0.1 and mHTT-CaM PPI inh 14.0.
Screening OCCN1CCN(CC(O)COCc2ccc(Cl)cc2)CC1 (configuration not stated) returned Pf apPOL block -3.4 and mHTT-CaM PPI inh -2.1.
For Cc1nc2c(C(=O)NCCc3ccccc3)cnn2c(C)c1Cc1ccccc1F the results were Pf apPOL block -11.7 and mHTT-CaM PPI inh 70.0*.
Screening COc1ccc(OC)c(Nc2ncc3c(n2)CCN(CCc2ccccc2)C3)c1 returned Pf apPOL block -3.1 and mHTT-CaM PPI inh 59.1*.
Screening Cc1ccccc1/C=C1/SC(=Nc2ccccc2)NC1=O returned Pf apPOL block -1.3 and mHTT-CaM PPI inh 48.0.
For COc1cc(OC)c(C=Nc2ccc(OC(F)(F)F)cc2)cc1Br the results were mHTT-CaM PPI inh -5.0.
Screening Cc1cc(C2CCCN2C(=O)Nc2ccccc2Br)on1 (configuration not stated) returned Pf apPOL block -4.2 and mHTT-CaM PPI inh 3.2.
Screening O=C1C2CC(Br)C(Br)CC2C(=O)N1CC1CCCO1 (configuration not stated) returned Pf apPOL block 2.2 and mHTT-CaM PPI inh -1.0.
COc1cccc(C(=O)NC(c2ccc([N+](=O)[O-])cc2)c2cc(Cl)c3cccnc3c2O)c1 (configuration not stated) was read as Pf apPOL block -9.0 and mHTT-CaM PPI inh 20.0.
`Cc1ccc(N2CCN(C(=O)c3cc4c(s3)CCN(C(=O)c3ccccc3)C4)CC2)cc1` gave Pf apPOL block -4.0 and mHTT-CaM PPI inh 1.7.
For O=C(CSc1nc2ccccc2[nH]1)c1ccc2c(c1)OCO2 the results were Pf apPOL block -1.7 and mHTT-CaM PPI inh 7.7.
O=C(Nc1ccccc1)c1cnc(-c2ccc(F)cc2)nc1-c1ccncc1 was read as Pf apPOL block 43.9 and mHTT-CaM PPI inh 5.7.

Source: PubChem
